# From PubChem BioAssay (NCI)
# The panel holds about 83,000 compounds, 20% with a hit somewhere; the sample as a whole holds those more often.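 How to read the values: 0–100, growth inhibition (40 = 60% inhibited); 0, no net growth; -100 to 0, cell death (-40 = 40% of starting cells died; -100 = all dead).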 Values without a mark were called inactive. Activity calls are given as the source filed them. How the source made its calls: active means growth percent below 10; inactive means the rest.
# Columns and labels:
# Assay in all cases: NCI-60 one-dose screen, 48 h (100 = growth as untreated, 0 = no growth, -100 = all killed)
# Conditions in all cases: 10 µM unless noted
# SK-MEL-2 melanoma = tested on: SK-MEL-2 melanoma
# EKVX NSCLC = tested on: EKVX NSCLC
# SN12C renal = tested on: SN12C renal
# UO-31 renal = tested on: UO-31 renal
# TK-10 renal = tested on: TK-10 renal
# ACHN renal = tested on: ACHN renal
# CAKI-1 renal = tested on: CAKI-1 renal
# A498 renal = tested on: A498 renal
# MOLT-4 leukemia = tested on: MOLT-4 leukemia
Structure (SMILES),growth (SK-MEL-2 melanoma),growth (EKVX NSCLC),growth (SN12C renal),growth (UO-31 renal),growth (TK-10 renal),growth (ACHN renal),growth (CAKI-1 renal),growth (A498 renal),growth (MOLT-4 leukemia)
N#CC1=C(NC=O)Oc2c(ccc3ccccc23)C1c1ccccc1 (stereo unspecified),29%,67.8%,39.7%,41%,54.6%,43.4%,26.5%,22.9%,39.5%
O=c1c2cc(F)ccc2sc2c(NCCN3CCCCC3)nc3ccccc3c12,98.7%,61%,48.6%,27.1%,77.7%,42.7%,38.6%,61.6%,27.5%
O=C(N/N=C/c1ccncc1)c1ccc(C(F)(F)F)nc1Nc1cccc(C(F)(F)F)c1,-10.9% (active),18.4%,37.7%,8.19% (active),16.8%,17.1%,6.02% (active),35.3%,6.05% (active)
N#CC1=C(/N=C/c2ccccc2)Oc2c(ccc3ccccc23)C1c1ccccc1 (stereo unspecified),45.7%,34.6%,37.8%,32%,45.2%,34.3%,24%,16.3%,19.8%
Cc1ccc(C(=O)C2=C(O)C(=O)N(Cc3cccnc3)C2c2ccccc2F)o1 (stereo unspecified),92.1%,97.7%,95.7%,93.3%,104%,98.5%,105%,95%,90.3%
COc1cccc(-c2nc3sccn3c2-c2ccnc(NCCNS(=O)(=O)c3cccc(Cl)c3)c2)c1,51.8%,45.8%,36.3%,12.9%,59.7%,30.5%,25.9%,44.1%,30.4%
CNC(=O)NCC1OC(n2cnc3c(NC(=O)Nc4ccccc4)ncnc32)C(O[Si](C)(C)C(C)(C)C)C1CC(=O)N(C)OC (stereo unspecified),-4.44% (active),21.4%,16.8%,-6.83% (active),7.05% (active),11.4%,43%,45.6%,-11.7% (active)
Cc1c(C)c2c(c(C)c1OCC(=O)O)CC[C@@](C)(CCC[C@@H](C)CCC[C@@H](C)CCCC(C)C)O2,-26.6% [50 µM] (active),32.3% [50 µM],-32.3% [50 µM] (active),32.6% [50 µM],-0.128% [50 µM] (active),-31.9% [50 µM] (active),7.85% [50 µM] (active),-37.5% [50 µM] (active),-1.22% [50 µM] (active)
CC1(C)CC(=O)C2=C(C1)N(c1ccc(OC(F)(F)F)cc1)C(N)=C(C#N)C2c1ccc(Cl)cc1 (stereo unspecified),90.7%,84.6%,80%,89.9%,89.7%,71.4%,60.8%,94.4%,95.4%
COc1ccc(Nc2nnc(SCc3ccccc3F)s2)cc1,82.9%,94.9%,107%,78.6%,123%,106%,103%,91.4%,94.8%
COc1cc(/C=C/C(=O)c2c(C)nc3ccccc3c2C)ccc1OCCCN1CCN(C(=O)c2ccco2)CC1,59.3%,81.7%,92.5%,66.7%,110%,80.6%,74.8%,59.4%,60.6%
CN1CCN(CC(=O)Nc2nc(-c3cccc(NS(=O)(=O)c4cccc5c(N(C)C)cccc45)c3)cs2)CC1,94.3%,66.4%,69.7%,58.3%,100%,82.3%,67.9%,96.8%,46.2%
CCN(CCNc1ccc(C)c2sc3ccccc3c(=O)c12)CC(C)(C)O,77.3%,101%,101%,70.2%,89.7%,79.7%,79%,81%,40%
CCN(CC)CCn1nc2c3c(cccc3c1=O)-c1ccccc1-2,32.8%,40.7%,15.5%,6.26% (active),26.4%,-41.7% (active),18.1%,24.3%,4.13% (active)
O=C(COc1ccc(/C=C2\Oc3ccccc3C2=O)cc1)c1ccc(Cl)cc1,82.7%,98.8%,103%,110%,120%,104%,81.8%,112%,87.9%
CC1CC(C(C)(C)C)C(=O)C(C(C)(C)C)C1 (stereo unspecified),105%,101%,105%,96.2%,98.2%,105%,105%,93.4%,104%
COc1ccc(-c2csc(C3=C(O)CN(CCCN4CCCC4=O)C3=N)n2)cc1OC,99.2%,97.5%,105%,83.8%,127%,103%,103%,100%,81%
c1csc(-c2c3ccc(=[N+]4CCCCC4)cc-3oc3cc(N4CCCCC4)ccc23)c1,-68.5% (active),-51.8% (active),-65.1% (active),-82.3% (active),-92.5% (active),-94.4% (active),-70.3% (active),-96.4% (active),-28.7% (active)
CNS(=O)(=O)c1n[nH]nc1-c1cc(C(C)(C)C)c(O)c(C(C)(C)C)c1,104%,89.8%,103%,84.2%,111%,98.7%,95.1%,100%,96.9%
Cc1cc(Cl)ccc1Nc1nc(C(F)(F)F)ccc1C(=O)N/N=C/c1ccc(N(C)C)cc1,-6.44% (active),26.3%,57.7%,22.7%,25.8%,24.6%,22.6%,34.7%,12.8%
COc1ccc2c(c1)C(=O)/C(=C/c1cccc(OCC(=O)Nc3nc(C)c(C)s3)c1)O2,59.9%,-45.3% (active),3.1% (active),-79.1% (active),-14.3% (active),-56.5% (active),-81.5% (active),97.2%,-65.4% (active)
O=c1cc(C2NNC(=S)N2)c2ccc3ccccc3c2o1 (stereo unspecified),106%,64.5%,100%,70.6%,126%,94.7%,85.1%,88.1%,102%
COC(=O)c1c2c(c[n+]([O-])c1C)C(=O)C=CC2=O,58.5%,101%,59.7%,46.5%,101%,14.2%,62.1%,106%,-17.4% (active)
COC(=O)/C=C1\S/C(=N\NS(=O)(=O)c2ccc(C)cc2)N(c2ccccc2)C1=O,107%,100%,98.6%,90.8%,109%,104%,96.6%,80.6%,93.9%
N#Cc1c2c(nn(-c3ccccc3)c1=O)C(O)=C([N+](=O)[O-])C(c1ccccc1)C2 (stereo unspecified),89%,83.8%,89.7%,64%,99.1%,74.3%,81.9%,90.7%,67.5%
COc1ccc2[nH]c(O)c(C(=Nc3ccc(N(C)C(=O)CN4CCN(C)CC4)cc3)c3ccccc3)c2c1,33.2%,52.3%,20%,18.8%,51.8%,25.3%,24.6%,-11.3% (active),14.6%
CC1O[C@@H](OC2[C@H](OC(=O)/C=C/c3ccc(O)c(O)c3)C(COC3O[C@H](C)C(O)C(O)[C@@H]3O)O[C@@H](OCCc3ccc(O)c(O)c3)[C@H]2O)[C@@H](O)C(O)[C@H]1O (stereo partly specified),99.6%,91.2%,106%,89.9%,100%,103%,97.3%,107%,99.1%
COc1cc(N=Nc2cc(Cc3ccc(N(C)C)cc3)c(N)cc2N(C)C)c2ncccc2c1,29.4%,8.8% (active),31.2%,-12.6% (active),32.3%,-58.5% (active),13.5%,-8.31% (active),-13.2% (active)
N=C1C(c2nc(-c3ccc(Br)cc3)cs2)=C(O)CN1Cc1cccnc1,111%,71.7%,69.7%,-6.45% (active),60.1%,61.5%,57.1%,86.8%,68.5%
